Entries with a potency or affinity are not part of this list. Results filed as inconclusive are left out. The source made the active and inactive calls.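 Rule for the calls: active = fluorescent signal drops by 40% or more, counted as a hit; inconclusive = no clear call, values can overlap the other calls; inactive = the rest, including any activity in the opposite direction.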
Assay: inhibitors of fibronectin matrix deposition, dose response, AH1F cells, Alexa488-FN fluorescence, cherry-picks (AID 1035475);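 note: AH1F fibroblasts incorporating labeled fibronectin into their extracellular matrix; 0% = neutral control wells and -100% = wells without labeled fibronectin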
Settings: AH1F fibroblasts, overnight; series mostly up to 35 µM; activity change, negative = inhibition: at the top concentration

Question: For `COCC(=O)Nc1ccc2c(c1)C(=O)N(C)[C@@H]1CC[C@@H](CC(=O)NCc3ccccc3Cl)O[C@@H]1CO2`, which “activity change, negative = inhibition” value is on record?
Answer: 40% (inactive)

Question: With `COc1ccc(-c2oc3ncnc(NCCCN4CCOCC4)c3c2-c2ccc(OC)cc2)cc1` as the compound, how does the “activity change, negative = inhibition” value read?
Answer: -21.5% (inactive)

Question: For `C[C@H]1CN([C@@H](C)CO)C(=O)c2cccc(NC(=O)Nc3ccc(C(F)(F)F)cc3)c2O[C@H]1CN(C)C(=O)Nc1cccc2ccccc12`, which “activity change, negative = inhibition” value is on record?
Answer: -1.4% (inactive)

Question: Which “activity change, negative = inhibition” value does the source give for `C[C@@H]1CN([C@@H](C)CO)C(=O)c2cccc(NC(=O)Nc3ccc(C(F)(F)F)cc3)c2O[C@H]1CN(C)C(=O)Nc1cccc2ccccc12` here?
Answer: -29.2% (inactive)

Question: Which “activity change, negative = inhibition” value does the source give for `CO[C@H]1CN(C)C(=O)c2cc(NC(=O)Nc3ccc(Cl)c(Cl)c3)ccc2OC[C@H](C)NC[C@@H]1C` here?
Answer: -15.6% (inactive)

Question: For `CCc1nc2c(OCCc3cccc(OC)c3)cccn2c1N(C)C(=O)c1ccc(C)cc1`, which “activity change, negative = inhibition” value is on record?
Answer: -32.4% (inactive)

Question: For `N#C[C@@H]1[C@H](c2ccccc2C2=CCCCC2)[C@@H](CO)N1S(=O)(=O)c1ccccc1`, which “activity change, negative = inhibition” value is on record?
Answer: 59.9% (inactive)

Question: With `COCC(=O)Nc1ccc2c(c1)C(=O)N(C)[C@@H]1CC[C@H](CC(=O)NCc3ccccc3Cl)O[C@H]1CO2` as the compound, how does the “activity change, negative = inhibition” value read?
Answer: 32.7% (inactive)

Question: Which “activity change, negative = inhibition” value does the source give for `COCC(C)n1c(SCc2nc(N)nc(Nc3ccccc3C)n2)nc2ccccc2c1=O` (stereo not given) here?
Answer: -35.8% (inactive)

Question: For `C[C@H]1CN([C@@H](C)CO)C(=O)c2cc(-c3ccccc3)cnc2O[C@@H]1CN(C)Cc1ccccc1`, which “activity change, negative = inhibition” value is on record?
Answer: 41.3% (inactive)

Question: For `CN(C)C(=O)c1ccc(-c2ccc3c(c2)[C@H]2[C@H](CCN2C(=O)c2ccc(F)cc2)[C@@H](CO)N3C)cc1`, which “activity change, negative = inhibition” value is on record?
Answer: 21.9% [at 30 µM] (inactive)

Question: For `O=C(NCCS(=O)(=O)N1CCN(c2ccc(F)cc2)CC1)c1ccc(Br)o1`, which “activity change, negative = inhibition” value is on record?
Answer: -2.3% (inactive)

Question: With `CO[C@H]1CN(C)C(=O)c2cc(NC(=O)Nc3cc(Cl)cc(Cl)c3)ccc2OC[C@H](C)NC[C@H]1C` as the compound, how does the “activity change, negative = inhibition” value read?
Answer: 9.38% (inactive)

Question: For `Cc1ccc([N+](=O)[O-])cc1NC(=O)CN(C(=O)c1ccccc1Cl)C1CCCCC1`, which “activity change, negative = inhibition” value is on record?
Answer: -14.8% (inactive)

Question: With `CCOc1ccccc1NC(=O)c1c(NC(=O)CCC(=O)O)sc2c1CCCCC2` as the compound, how does the “activity change, negative = inhibition” value read?
Answer: -7.79% (inactive)

Question: For `COC(=O)C[C@@H]1CC[C@H]2[C@@H](COc3ccc(NC(=O)Cc4cccs4)cc3C(=O)N2C)O1`, which “activity change, negative = inhibition” value is on record?
Answer: 29.4% (inactive)

Question: Which “activity change, negative = inhibition” value does the source give for `C[C@@H]1CN([C@@H](C)CO)C(=O)c2cc(-c3ccccc3)cnc2O[C@@H]1CN(C)Cc1ccccc1` here?
Answer: 15.3% (inactive)

Question: Which “activity change, negative = inhibition” value does the source give for `COc1cccc(S(=O)(=O)N2CC[C@@H]3[C@H]2c2cc(-c4ccc(C#N)cc4)ccc2N[C@@H]3CO)c1` here?
Answer: -9.22% (inactive)

Question: Which “activity change, negative = inhibition” value does the source give for `CO[C@@H]1CN(C)C(=O)c2ccc(NC(=O)c3ccc(-c4ccccc4)cc3)cc2OC[C@@H](C)NC[C@@H]1C` here?
Answer: 6.9% (inactive)

Question: For `CC(NC(=O)CSc1ccc(S(=O)(=O)N2CCOCC2)cn1)c1ccc(Cl)cc1Cl` (stereo not given), which “activity change, negative = inhibition” value is on record?
Answer: -9.93% (inactive)

Question: For `O=C(CCC(=O)c1cccs1)NCc1cccnc1`, which “activity change, negative = inhibition” value is on record?
Answer: -16.4% (inactive)

Question: With `C[C@H]1CN([C@@H](C)CO)C(=O)c2cccc(NC(=O)Nc3ccc(C(F)(F)F)cc3)c2O[C@@H]1CN(C)C(=O)Nc1cccc2ccccc12` as the compound, how does the “activity change, negative = inhibition” value read?
Answer: 18.8% (inactive)

Question: Which “activity change, negative = inhibition” value does the source give for `COC(=O)C[C@H]1CC[C@@H]2[C@H](COc3ccc(NC(=O)Cc4cccs4)cc3C(=O)N2C)O1` here?
Answer: 10.4% (inactive)

Question: Which “activity change, negative = inhibition” value does the source give for `NC(=O)C1=C[C@H](c2coc3ccccc3c2=O)C[C@H](OCCCCO)O1` here?
Answer: 22% (inactive)

Question: Which “activity change, negative = inhibition” value does the source give for `CC(C)(C)[S@@](=O)N1Cc2cc(C(=O)NCc3ccccc3F)nc(-c3cccc(-c4ccncc4)c3)c2[C@H]1CCO` here?
Answer: -7.62% (inactive)

Question: For `C[C@@H]1CN([C@H](C)CO)C(=O)c2cc(-c3ccccc3)cnc2O[C@@H]1CN(C)Cc1ccccc1`, which “activity change, negative = inhibition” value is on record?
Answer: 31% (inactive)

Question: Which “activity change, negative = inhibition” value does the source give for `CN(C)C(=O)c1ccc(-c2ccc3c(c2)[C@@H]2[C@@H](CCN2C(=O)c2ccc(F)cc2)[C@@H](CO)N3C)cc1` here?
Answer: 24% (inactive)

Question: Which “activity change, negative = inhibition” value does the source give for `CO[C@@H]1CN(C)C(=O)c2cc(NC(=O)Nc3cc(Cl)cc(Cl)c3)ccc2OC[C@H](C)NC[C@@H]1C` here?
Answer: 4.27% (inactive)

Question: For `COC(=O)C[C@H]1CC[C@H]2[C@H](COc3ccc(NC(=O)Cc4cccs4)cc3C(=O)N2C)O1`, which “activity change, negative = inhibition” value is on record?
Answer: 16.8% (inactive)

Question: With `Cc1oc2ccc(O)cc2c1C(=O)c1ccc(Br)cc1` as the compound, how does the “activity change, negative = inhibition” value read?
Answer: -1.76% (inactive)

Question: Which “activity change, negative = inhibition” value does the source give for `O=C(Nc1ccccc1F)N1C[C@H]2[C@@H](c3ccccc31)[C@@H](CO)N2C(=O)C1CC1` here?
Answer: 25.7% (inactive)

Question: For `N#C[C@H]1[C@@H](c2ccccc2C2=CCCCC2)[C@@H](CO)N1S(=O)(=O)c1ccccc1`, which “activity change, negative = inhibition” value is on record?
Answer: 19.1% (inactive)

Question: With `S=C(NCC1CCCO1)Nc1ccc(Cl)cc1Cl` (stereo not given) as the compound, how does the “activity change, negative = inhibition” value read?
Answer: -11% (inactive)

Question: Which “activity change, negative = inhibition” value does the source give for `COC(=O)C[C@@H]1CC[C@@H]2[C@H](COc3ccc(NC(=O)Cc4cccs4)cc3C(=O)N2C)O1` here?
Answer: 7.52% (inactive)

Question: For `O=C(CN1CCCC1)Nc1ccc(Oc2ccc(NC(=O)CN3CCCC3)cc2)cc1`, which “activity change, negative = inhibition” value is on record?
Answer: -14.8% (inactive)
